# Assays:
# Test in all cases: yeast three-hybrid, YBZ-1, SC-Leu-His + 0.5 mM 3-AT, 4 days
# Conditions in all cases: tags: N-Gal4 AD-HA kept; label: inside an RPR1-promoter hybrid RNA with tandem MS2 sites; ssRNA
# [1] = biological target: PUM1 PUF domain R4-PFV (Homo sapiens, UniProt Q14671 828-1176, N971P;H972F;Q975V)
# Summary of the method: (§1)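 Repeat regions from input (SC-Leu) and selection (SC-Leu-His + 0.5 mM 3-AT) plates were PCR-amplified and Illumina-sequenced after four days of growth. The cells were strain YBZ-1 with a LexA–MS2 coat fusion and a HIS3 reporter, co-expressing Pumilio-1 PUF domain libraries and matching RNA elements from a centromeric plasmid. The interaction score is the log change in variant frequency from input to selection, taken in log2 with a pseudocount of 1 for absent variants.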
# [2] = biological target: PUM1 PUF domain R2-GWF (Homo sapiens, UniProt Q14671 828-1176, N899G;Y900W;Q903F)
# Summary of the method: as §1
# [3] = biological target: PUM1 PUF domain R3-RRW (Homo sapiens, UniProt Q14671 828-1176, C935R;Q939W)
# Summary of the method: as §1
# [4] = biological target: PUM1 PUF domain R3-EFA (Homo sapiens, UniProt Q14671 828-1176, C935E;R936F;Q939A)
# Summary of the method: as §1
# [5] = biological target: PUM1 PUF domain R3-TSR (Homo sapiens, UniProt Q14671 828-1176, C935T;R936S;Q939R)
# Summary of the method: as §1
# [6] = biological target: PUM1 PUF domain R3-RVA (Homo sapiens, UniProt Q14671 828-1176, C935R;R936V;Q939A)
# Summary of the method: as §1
# [7] = biological target: PUM1 PUF domain R3-VYW (Homo sapiens, UniProt Q14671 828-1176, C935V;R936Y;Q939W)
# Summary of the method: as §1
# [8] = biological target: PUM1 PUF domain R3-SGE (Homo sapiens, UniProt Q14671 828-1176, C935S;R936G;Q939E)
# Summary of the method: as §1
# [9] = biological target: PUM1 PUF domain R1-YMR (Homo sapiens, UniProt Q14671 828-1176, S863Y;R864M;Q867R)
# Chain of PUM1 PUF domain R1-YMR (Q14671 828-1176 S863Y/R864M/Q867R): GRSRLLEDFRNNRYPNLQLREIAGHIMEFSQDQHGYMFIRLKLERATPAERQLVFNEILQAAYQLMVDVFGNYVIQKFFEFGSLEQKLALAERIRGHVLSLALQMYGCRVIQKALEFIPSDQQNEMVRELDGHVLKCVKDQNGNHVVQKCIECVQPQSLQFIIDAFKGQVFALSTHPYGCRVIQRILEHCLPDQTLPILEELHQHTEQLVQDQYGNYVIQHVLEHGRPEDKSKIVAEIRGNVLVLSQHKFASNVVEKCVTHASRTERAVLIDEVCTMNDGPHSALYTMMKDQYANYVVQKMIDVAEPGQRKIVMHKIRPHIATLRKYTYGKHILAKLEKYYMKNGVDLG
# Summary of the method: as §1
# [10] = biological target: PUM1 PUF domain R7-RKL (Homo sapiens, UniProt Q14671 828-1176, S1079R;N1080K;E1083L)
# Summary of the method: as §1
# [11] = biological target: PUM1 PUF domain R7-KRL (Homo sapiens, UniProt Q14671 828-1176, S1079K;N1080R;E1083L)
# Summary of the method: as §1
# [12] = biological target: PUM1 PUF domain R5-GMR (Homo sapiens, UniProt Q14671 828-1176, C1007G;R1008M;Q1011R)
# Chain of PUM1 PUF domain R5-GMR (Q14671 828-1176 C1007G/R1008M/Q1011R): as the sequence (Q14671 828-1176 S863Y/R864M/Q867R) above, with Y36S, M37R, R40Q, C180G, R181M, Q184R counted along it
# Summary of the method: as §1
# Chain of PUM1 PUF domain R4-PFV (Q14671 828-1176 N971P/H972F/Q975V): as the sequence (Q14671 828-1176 S863Y/R864M/Q867R) above, with Y36S, M37R, R40Q, N144P, H145F, Q148V counted along it
sequence,measurement,setting,value
GGCUAGAACUAGUGGAUCCCCCGGCGCCCGGCGGCUCGAGCCCGGGUAAGUGUAUAUAGUCUGCAUGCCGCCGGGCGCCAUGCCUGCAGGUCGACUCUAGAAAACAUG,binding signal,[1],6.87 log2 enrichment (interaction score)
GGCUAGAACUAGUGGAUCCCCCGGCGCCCGGCGGCUCGAGCCCGGGUAAGUGUAAAAAGUCUGCAUGCCGCCGGGCGCCAUGCCUGCAGGUCGACUCUAGAAAACAUG,binding signal,[2],3.4 log2 enrichment (interaction score)
GGCUAGAACUAGUGGAUCCCCCGGCGCCCGGCGGCUCGAGCCCGGGUAAGUGUAAUUAGUCUGCAUGCCGCCGGGCGCCAUGCCUGCAGGUCGACUCUAGAAAACAUG,binding signal,[3],3.94 log2 enrichment (interaction score)
same,binding signal,[4],3.24 log2 enrichment (interaction score)
same,binding signal,[5],2.25 log2 enrichment (interaction score)
same,binding signal,[6],2.31 log2 enrichment (interaction score)
same,binding signal,[7],4.86 log2 enrichment (interaction score)
GGCUAGAACUAGUGGAUCCCCCGGCGCCCGGCGGCUCGAGCCCGGGUAAGUGUACAUAGUCUGCAUGCCGCCGGGCGCCAUGCCUGCAGGUCGACUCUAGAAAACAUG,binding signal,[1],5.7 log2 enrichment (interaction score)
GGCUAGAACUAGUGGAUCCCCCGGCGCCCGGCGGCUCGAGCCCGGGUAAGUGUAAGUAGUCUGCAUGCCGCCGGGCGCCAUGCCUGCAGGUCGACUCUAGAAAACAUG,binding signal,[8],4.96 log2 enrichment (interaction score)
same,binding signal,[6],0.81 log2 enrichment (interaction score)
GGCUAGAACUAGUGGAUCCCCCGGCGCCCGGCGGCUCGAGCCCGGGUAAGUGUAAAUCGUCUGCAUGCCGCCGGGCGCCAUGCCUGCAGGUCGACUCUAGAAAACAUG,binding signal,[9],6.92 log2 enrichment (interaction score)
GGCUAGAACUAGUGGAUCCCCCGGCGCCCGGCGGCUCGAGCCCGGGUAAGUUUAAAUAGUCUGCAUGCCGCCGGGCGCCAUGCCUGCAGGUCGACUCUAGAAAACAUG,binding signal,[10],4.32 log2 enrichment (interaction score)
same,binding signal,[11],5.24 log2 enrichment (interaction score)
GGCUAGAACUAGUGGAUCCCCCGGCGCCCGGCGGCUCGAGCCCGGGUAAGUGUUAAUAGUCUGCAUGCCGCCGGGCGCCAUGCCUGCAGGUCGACUCUAGAAAACAUG,binding signal,[12],1.23 log2 enrichment (interaction score)

# From article PMC8384837, “Expanding the binding specificity for RNA recognition by a PUF domain”
